Compound activity: PubChem, several laboratories
tim10-1 inh – tim10-1 yeast growth inhibition; inhibition, % at 20 µM; S. cerevisiae tim10-1 ts strain growth, BacTiter-Glo, 24 h; actives 2.2% (n = 330,000); AID 463190;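 active = inhibition of at least 40%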;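 note: mutant grown at 25 °C; 0% = DMSO wells with yeast and 100% = wells holding no yeast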
B2AR ag – agonists of human beta-2 adrenergic receptor inducing internalization. AID 504454. Am2.2-beta2AR cells, FAP receptor internalization, flow cytometry. response, % (no concentration beside the values). actives 0.43% (n = 340,000). P07550;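 active = response above a set limit, near 3 SD of response in nonfluorescent compounds, cut at about 42% in these data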
Target sequence (P07550 whole entry, looked up): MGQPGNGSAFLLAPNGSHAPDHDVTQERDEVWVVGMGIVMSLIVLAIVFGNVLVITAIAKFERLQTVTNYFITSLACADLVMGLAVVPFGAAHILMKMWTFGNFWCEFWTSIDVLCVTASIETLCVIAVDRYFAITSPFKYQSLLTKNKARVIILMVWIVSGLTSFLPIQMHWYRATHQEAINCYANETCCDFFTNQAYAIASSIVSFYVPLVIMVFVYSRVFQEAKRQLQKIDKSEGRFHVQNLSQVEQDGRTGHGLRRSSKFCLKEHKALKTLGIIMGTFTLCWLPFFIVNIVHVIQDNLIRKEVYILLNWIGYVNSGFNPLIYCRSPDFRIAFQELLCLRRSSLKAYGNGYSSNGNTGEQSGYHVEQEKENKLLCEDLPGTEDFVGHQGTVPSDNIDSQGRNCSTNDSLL
PfHsp90 yeast 2 – reduces growth (ATP signal) of yeast expressing P. falciparum Hsp90; S. cerevisiae expressing PfHsp90, BacTiter-Glo ATP, 48 h; yeast lacking PDR1 and PDR3 efflux regulators; inhibition, % at 9.4 µM; actives 0.32% (n = 310,000);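 active = every replicate shows inhibition above about 80%, whatever the replicate mean, limit read from the data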;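 note: 0% = DMSO neutral controls and 100% = 20 µM radicicol positive controls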
tim23-1 inh – inhibits growth of tim23-1 mutant yeast | S. cerevisiae tim23-1 growth, BacTiter-Glo luminescence, 24 h | inhibition, % at 20 µM | actives 1.3% (n = 330,000);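 active = growth inhibition of the mutant yeast at or above 50%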;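 note: temperature-sensitive mutant grown at 25 °C; plate controls were DMSO-treated mutant yeast for no effect and medium wells lacking yeast for full effect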
TIM10 inh – inhibits growth of TIM10 yeast strain; inhibition, % at 10 µM; S. cerevisiae TIM10 strain growth, BacTiter-Glo luminescence, 24 h; actives 1.4% (n = 330,000);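 active = inhibition of 40% or more at the single tested concentration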;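 note: wild-type TIM10 isogenic control strain grown at permissive 25 °C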
Numbers without * were called inactive; i = inactive; nt = no result shown; + = active, no number. Most compounds without a hit are left out; they make up all but 3.8% or so of the library.

SMILES	tim10-1 inh	B2AR ag	PfHsp90 yeast 2	tim23-1 inh	TIM10 inh
C#CCOCCOCCOCCNc1nc(N2CCN(C(=O)CCCCCCCCCCNC(=O)[C@H](CCCCN)n3cc(C[C@@H](C)CC)nn3)CC2)nc(N2CCN(C(=O)CCCCCCCCCCNC(=O)[C@H](CCCCN)n3cc(C[C@@H](C)CC)nn3)CC2)n1	nt	42*	47	nt	nt
Clc1ccc2c(N/N=C/c3ccccc3Br)ccnc2c1	-1	42*	7	17	29
CN1C(=O)C(N=Nc2ccc([N+](=O)[O-])cc2)SC1=S (stereo not given)	nt	12	114*	nt	nt
N#CC(C#N)=C1C=CC=CN1/C(=C\c1ccco1)C(=O)c1ccccc1	nt	60*	30	nt	nt
CC(=O)N1CCN(c2ccc(OC[C@H]3CO[C@](Cn4ccnc4)(c4ccc(Cl)cc4Cl)O3)cc2)CC1	-152	-3	104*	-223	-149
CC(C)c1c(O)ccc2c1CC[C@H]1C(C)(C)CCC[C@]21C	nt	18	113*	nt	nt
CCCCCCC(=O)N(O)C1CC(=O)N(c2ccc(Cl)cc2)C1=O (stereo not given)	24	8	110*	37	12
CC(C)NS(=O)(=O)c1ccc(OCC(=O)N2CCN(c3ccccc3)CC2)cc1	16	6	12	-10	11
C=CCNCc1cccn1-c1sc2c(c1C#N)CCCC2	21	-8	1	15	7
S=C1SCN(Cc2cccnc2)CN1Cc1cccnc1	-44	3	85*	41	0
Cn1c2ccccc2c2ccc3c(c21)C(=O)C=CC3=O	nt	76*	124*	nt	nt
Oc1c(Cl)cc(CN2CCCCC2)c2cccnc12	11	10	2	16	13
Cc1ccc(S(=O)(=O)c2nc(Cc3ccccc3)oc2N2CCOCC2)cc1	5	10	1	16	2
COc1cccc(NC(=O)CN(C)S(=O)(=O)c2ccc3[nH]c(=O)oc3c2)c1	-2	16	-3	-18	-10
CSc1ccc(CC(=O)N2CCC(n3nccc3NC(=O)C3CC3)CC2)cc1	2	6	-7	3	-4
CCC(=O)Nc1cccc(C(=O)c2ccccc2)c1	-1	-8	6	13	5
CC(=O)c1ccc(NC(=O)CCOc2cc(C)ccc2C)cc1	15	-7	-10	19	-2
OCC1OC(n2cnc3c(SCc4ccccc4)nc(F)nc32)C(O)C1O (stereo not given)	nt	-3	nt	nt	nt
Cc1cccc(OCc2ccccc2)n1	nt	-8	-5	nt	nt
COc1cccc(-c2nc(NC3CCCC3)c3ccccc3n2)c1O	36	27	117*	49	-13
Cc1cc(=O)cc(C)n1-c1ccccc1N	-10	45*	3	0	2
COc1ccc(NC(=O)CN(Cc2ccco2)Cc2ccco2)cc1S(=O)(=O)N1CCCCC1	3	4	7	16	-2
CC1C(=O)N2CCCc3cc(S(=O)(=O)Nc4ccccc4C(N)=O)cc1c32 (stereo not given)	-1	-14	nt	5	15
CN(C(=O)c1cccc(NC(=O)Cc2ccc(NC(=O)C3CCCN(S(=O)(=O)c4cccc([N+](=O)[O-])c4)C3)cc2)c1)C1CCCCC1 (stereo not given)	nt	7	-9	nt	nt
CCCCC(=O)Nc1ccc2c3c(cccc13)CC2	17	46*	-26	32	0
SMILES	tim10-1 inh	B2AR ag	PfHsp90 yeast 2	tim23-1 inh	TIM10 inh
CC1(C)N=C(SCC(=O)Nc2ccc(Cl)cc2Cl)C(c2ccccc2)=N1	22	-6	99*	20	12
O=C(COC(=O)C12CC3CC(CC(O)(C3)C1)C2)Nc1ccc(Cl)c(S(=O)(=O)N2CCOCC2)c1	9	-1	-33	8	6
CCN1CCN(c2c(Cl)cccc2NC(=O)c2cc3ccccc3o2)CC1	23	-2	-3	28	2
CCOC(=O)c1ccc(S(=O)(=O)Nc2cc(S(=O)(=O)Nc3ccc(OC)cc3)ccc2O)cc1	-7	1	nt	0	-1
O=C(N/N=C/c1sc2ccccc2c1O)c1cccc2ccccc12	nt	8	104*	nt	nt
Nc1nc(Cn2nnc(-c3ccccc3F)n2)nc(N2CCOCC2)n1	26	52*	4	-2	-22
Cc1ccc(S(=O)(=O)NCC23C=CC(O2)C2C(=O)N(c4ccccc4)C(=O)C23)cc1 (stereo not given)	-1	9	106*	-8	7
C/C(=N\NC(=O)C(c1ccccc1)c1ccccc1)c1ccccn1	22	46*	2	4	13
O=C1C(F)=CC(COC(c2ccccc2)(c2ccccc2)c2ccccc2)OC1n1cc(F)c(=O)[nH]c1=O (stereo not given)	nt	87*	102*	nt	nt
Oc1ccc(CN2CCCCC2)c2cccnc12	2	0	-15	-7	14
O=C(Cc1ccccc1)OCC(=O)c1cccc([N+](=O)[O-])c1	1	-11	0	0	-1
COc1ccc(N2CCN(C(c3cccs3)C(C)NC(=O)C(=O)N3CCCCC3)CC2)cc1 (stereo not given)	2	70*	20	25	13
NC(=O)C1CCCN(C(=O)c2cccc(NC(=O)c3cccs3)c2)C1 (stereo not given)	2	-10	nt	14	4
CC(=O)Nc1ccc(S(=O)(=O)N2CCCC2)cc1	-9	-1	10	-10	-3
O=C(O)/C=C/c1cn(-c2ccccc2)nc1-c1cc2ccccc2o1	13	6	90*	42	-20
COc1ccc(-c2csc(NCCn3c(C)nc4cc(C(F)(F)F)ccc43)n2)cc1	15	-3	4	47	13
CCN(CC)S(=O)(=O)c1cccc(C(=O)NCC(c2ccccc2)N(C)C)c1 (stereo not given)	-8	3	107*	43	14
CCN(CC)S(=O)(=O)c1cccc(NC(=O)CNc2cccc(S(=O)(=O)N3CCOCC3)c2)c1	5	-8	-21	-5	-1
Cc1cc(N)c2cc(NC(=O)/C=C/c3ccccc3Cl)ccc2n1	40	73*	-21	7	-9
CCc1ccc(Nc2n[n+](-c3ccccc3)c(-c3c(Cl)cccc3Cl)s2)cc1	10	80*	-3	-2	-6
O=C(CCl)N(c1ccccc1)c1c[nH]c2ccccc12	23	1	-12	24	20
CC(C)Cc1nnc(NC(=O)CN2C(=O)NC3(CC(C)CC(C)(C)C3)C2=O)s1 (stereo not given)	-5	2	7	0	3
COc1cc(C(=O)NC(=S)N2CCCCCC2)cc(OC)c1OC	15	-2	9	23	-9
O=[N+]([O-])c1cc(Cc2ccccc2)cc(C=Nc2ccc(N3CCOCC3)cc2)c1O	nt	15	106*	nt	nt
COCCn1c(-c2ccccc2)csc1=Nc1cccnc1	12	-2	-82	30	4
CC1(C(=O)OCC(=O)Nc2nc(-c3ccc(F)c(F)c3)cs2)CC1(Cl)Cl (stereo not given)	0	23	14	23	30
C=CC[C@@H](CC(=O)N[C@H](CO)Cc1ccccc1)C(=O)N[C@@H](COC(=O)[C@@H](CC=C)CC(=O)OC(C)(C)C)Cc1ccccc1	15	-4	9	12	5
O=C(O)c1ccn(CSc2cc(Cl)ccc2Cl)n1	-2	0	-16	-1	3
